Screen size: about 47,000 compounds; about 200 (0.43%) were called active. Roughly 1% stayed inconclusive and do not appear here.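 The calls were made as follows: active = inhibition of aggregate fluorescence above about 70%, also judged a hit by eye on the cell image (limit read from the data, passing the limit was not always enough); inconclusive = no rule stated for this call; inactive = not judged a hit on image review.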 The list comes from a sample in which actives are over-represented; it also holds similar structures and randomly drawn compounds.
test: clearance of mutant huntingtin inclusions, primary screen, imaging, HeLa Exon1htt(103Q)mCFP, confocal imaging (AID 853); settings: aggregate imaging, at 1.5 µM; fraction fluorescence in grains: measured here: aggregate grain fluorescence fraction, stronger effect = lower value; inhibition: stronger effect = higher value, zero = plate's median compound well;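 also: cells exposed to compound for three days before fixation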

SMILES	fraction fluorescence in grains	inhibition
COc1ccc(C(=O)Nc2nc(-c3ccc(OC)cc3)c(-c3ccc([N+](=O)[O-])cc3)s2)cc1	21.2	47.9% (inactive)
CC(=O)N1CCN(c2cccc(C)c2C)CC1	46.1	-25.4% (inactive)
COc1ccc(Cl)cc1C(=O)NCC#N	28.6	27.9% (inactive)
Cc1cc(C)cc(OCc2nnc(SCC(=O)Nc3ccccc3)o2)c1	15	15.8% (inactive)
Cc1cccc(NC(=O)CSc2nc3c(c(=O)[nH]2)CCCC3)c1C	17.3	10.8% (inactive)
COCCOC(=O)C1=C(C)NC(=O)NC1c1ccc(Cl)cc1 (centres undefined)	28.5	33.5% (inactive)
O=C(Oc1cccnc1)c1cc2ccccc2oc1=O	21	-5.6% (inactive)
Cn1sc(NC(=O)c2ccccc2)nc1=O	24.3	-16.8% (inactive)
COc1ccc(-n2c(C)csc2=S)cc1	15.4	22.6% (inactive)
CCOc1ccc(NC(=O)Nc2cc(C)on2)cc1	23.9	-47.8% (inactive)
CCC(c1nnnn1Cc1ccco1)N(CCc1ccccc1)Cc1cc2ccc(OC)cc2[nH]c1=O (centres undefined)	19.4	46.6% (inactive)
CCOc1ccc(C(=O)Nc2cc(OC)ccc2OC)cc1	47.6	-28.5% (inactive)
Cc1nnc(OCC(=O)NCCC2=CCCCC2)c2ccccc12	30.6	19% (inactive)
CNc1nc(SC)nc(N(C#N)CC(=O)OC)n1	30.5	-71% (inactive)
COc1ccccc1-c1nnc(SCC(=O)Nc2ccccc2)o1	4.28	73.5% (active)
COc1cccc2c(=O)n(CC(=O)N3CCCCCC3)ccc12	40.9	-22% (inactive)
CCn1c(CNC(=O)c2ccccc2)nnc1SCC(=O)N1CCN(c2ccccc2)CC1	10.5	45.3% (inactive)
CCCC(=O)N1CCc2[nH]c3ccccc3c2C1	26.6	21.6% (inactive)
CCCCCCNC(=O)CSc1nccn1Cc1ccccc1	18.3	7.5% (inactive)
COc1ccc(NC(=O)COC(=O)Cn2c(C)nc3ccccc32)cc1OC	48.2	-28% (inactive)
O=C(NCCCCc1ccccc1)C1CC(c2ccc([N+](=O)[O-])cc2)=NO1 (centres undefined)	23.6	39.3% (inactive)
Cn1c(CO)cnc1SCc1ccccc1	10.9	71.7% (active)
CCS(=O)(=O)n1nc(-c2ccccc2)nc1SCc1ccccc1	24.1	-44.5% (inactive)
CCN(CC)CCN1C(=O)C(=O)/C(=C(/O)c2cnn(-c3ccccc3)c2C)C1c1cccs1 (centres undefined)	54.5	-25.7% (inactive)

SMILES	fraction fluorescence in grains	inhibition
CC(=O)Nc1ccccc1C(=O)C(=O)Nc1ccc(F)cc1	57.6	-48.2% (inactive)
CCC(=O)Nc1nc2ccccc2n1Cc1ccccc1C	32.9	4.8% (inactive)
CN1C(=O)CC(N2CCN(c3ccccn3)CC2)C1=O (centres undefined)	29.4	-42.3% (inactive)
CCC(=O)c1ccc(OCC(O)CN2CCN(c3cccc(C(F)(F)F)c3)CC2)cc1 (centres undefined)	27.8	-52.7% (inactive)
Cc1ccc(-c2nn(-c3ccccc3)cc2/C=N/NC(=O)c2ccc3c(c2)OCO3)cc1	34	-12.7% (inactive)
COc1ccc(C(C#N)Nc2ccccc2C)cc1 (centres undefined)	18	57.1% (inactive)
COC(=O)C(C)Oc1ccc2c(-c3cccc([N+](=O)[O-])c3)cc(=O)oc2c1 (centres undefined)	35.3	9.1% (inactive)
O=C(c1ccccc1)c1cc(-c2ccccn2)c(N2CCOCC2)s1	30.5	22% (inactive)
Cc1ccc(-n2ccc(=O)c(C(=O)O)n2)cc1	23.5	0.4% (inactive)
CCOC(=O)c1cnc(SC)nc1Sc1ccc(Cl)cc1Cl	27.6	-31% (inactive)
CC(C)C[C@H](NC(=O)NCCc1ccc(Cl)cc1)C(=O)O	16.2	12.2% (inactive)
Cc1nnc(SCC(=O)N2CCN(c3ccccc3)CC2)n1-c1ccccc1	45.5	-15% (inactive)
Cc1cc(C(=O)Nc2ccccc2N2CCOCC2)c2ccccc2n1	9.37	47.3% (inactive)
Cc1ccn(C(CC(=O)c2ccc(Br)cc2)C(=O)O)n1 (centres undefined)	10.2	68.3% (inactive)
O=C(Oc1ccc([N+](=O)[O-])cc1)c1ccc2ccccc2n1	23.8	33% (inactive)
Cc1ccccc1CS(=O)(=O)CC1(O)CCN(C(=O)c2cccc(C(F)(F)F)c2)CC1	32.9	14.5% (inactive)
CCCCNC(=O)OC(C)CNC(=O)OC (centres undefined)	23.8	25% (inactive)
Cc1cccc(NC(=O)Cn2cc(C(=O)c3ccco3)c3ccccc32)c1	68.4	-81.7% (inactive)
COc1ccc(C(=O)NC(=S)Nc2ccccc2N2CCN(S(C)(=O)=O)CC2)cc1OC	62.3	-41.7% (inactive)
CCN(CC)S(=O)(=O)c1ccc2c3c(cccc13)C(=O)S2	38.9	-8.8% (inactive)
C=CCNC(=S)NNc1ncnc2sc3c(c12)CC(C)(C)OC3	40.7	-39.2% (inactive)
Cc1nc2nc(C)c(CCC(=O)N3CCN(c4ccccc4)CC3)c(C)n2n1	38.5	-21.5% (inactive)
COc1ccc(NS(=O)(=O)c2ccc(NC(=O)C(C)(C(F)(F)F)C(F)(F)F)cc2)nn1	26.9	-29.8% (inactive)
CCN1C(=O)/C(=C2/Sc3ccc(OC)cc3N2C)SC1=Nc1ccc(C)cc1	17.9	-1.7% (inactive)

SMILES	fraction fluorescence in grains	inhibition
O=c1c2ccccc2nc2n1C(CSCc1ccccc1)CS2 (centres undefined)	35.3	8.1% (inactive)
COc1cc(C)c(C(C)C)cc1S(=O)(=O)n1ccnc1	38.5	-120% (inactive)
Cc1c(CN2CCC(C)CC2)c(=O)n(-c2ccccc2)n1C	56.1	-32.3% (inactive)
Cc1cc2cc(CN(Cc3cccs3)Cc3nnnn3CC3CCCO3)c(=O)[nH]c2cc1C (centres undefined)	18	47.9% (inactive)
c1ccc(-c2noc(-c3cccs3)n2)nc1	20.2	-19.7% (inactive)
Cn1cnc2c1c(=O)n(Cc1c(Cl)cccc1Cl)c(=O)n2C	24.1	-22.3% (inactive)
CCOC(=O)CN1C(=O)C(=O)c2cc(C)ccc21	50.7	-31.2% (inactive)
CCn1c(O)c2ccc(C(=O)N=NC(=O)c3cccnc3)cc2c1O	37.7	-25.3% (inactive)
COc1ccc(N(CC(=O)NC2CCCCC2)C(=O)CNC(=O)c2ccco2)c(OC)c1	22.1	-26.1% (inactive)
Cc1ccc(-n2c(=O)cc(N3CCN(Cc4ccccc4)CC3)[nH]c2=O)cc1	52	-7.6% (inactive)
Cc1cc(OCCN2CCCC2)ccc1C(C)C	38.3	-2.5% (inactive)
O=C(CN1CCOCC1)Nc1c(-c2ccccc2)c2cc(Br)ccc2[nH]c1=O	37.2	15.7% (inactive)
CCCCOC(=O)Cn1c(=O)n(CC(=O)OCCCC)c2cc(C)ccc21	19	-6.9% (inactive)
COc1ccc(C2C(C(C)=O)=C(O)C(=O)N2Cc2cccnc2)cc1 (centres undefined)	15.5	17.5% (inactive)
CCOc1ccccc1C1NC(=O)NC(C)=C1C(=O)OCc1ccco1 (centres undefined)	36.7	-10.5% (inactive)
CCCC(=O)Nc1nc2ccc(NC(=O)c3cccnc3)cc2s1	48.5	-19% (inactive)
COC(=O)[C@@H](NC(=O)Nc1cc(Cl)ccc1C)C(C)C	45.5	-4.8% (inactive)
Cn1c(SCC(=O)N2CCOCC2)nnc1-c1ccc(NC(=O)c2ccccc2F)cc1	22.6	-25.1% (inactive)
Clc1ccccc1-c1cc(COc2ccc3ccccc3c2)no1	33.9	11.8% (inactive)
CC12c3ccccc3C(c3ccccc31)C1C(=O)N(Cc3cccnc3)C(=O)C12 (centres undefined)	12	60.9% (inactive)
C/C(=C\C(=O)c1ccc(Br)cc1)N1CCCCC1	28.4	28.3% (inactive)
CCCc1nc2ccccc2c(C(=O)OCc2nnc(-c3cc(OC)c(OC)c(OC)c3)o2)c1CC	19.4	-8% (inactive)
Cc1ccc(NC(=O)CSCC(=O)N2CCOCC2)cc1	29.1	-41.8% (inactive)
COc1cc(C2CC(=O)c3cnc(NC(C)=O)nc3C2)cc(OC)c1OC (centres undefined)	28.1	-57.9% (inactive)

Source: PubChem BioAssay AID853 (Columbia University Molecular Screening Center, 2007)
